About 2,000 (36%) of roughly 5,500 compounds were called active. Not shown: some 18% with an inconclusive outcome. No stated cut-off is given here; in the data, active means normalized growth mostly below about 0.91 (no sharp cut-off); inconclusive means no clear call, values can overlap the other calls; inactive means mostly above about 0.92. Some of the results follow.
Experiment: chemical genetic growth profiling, strain panel (AID 1159580);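 further: tested at 20 µM; growth read once vehicle control cultures reached saturation at 30 °C; 1 = growth at the plate median or of vehicle wells; lower values mean less growth of the strain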
Conditions: S. cerevisiae deletion strains, growth OD

Measured: normalized growth

CCCCc1ccc(N=CNO)c(C)c1
active: locus YDL214C, strain PRR2, active compounds read low 0.427 | locus YDR477W, strain SNF1, active compounds read low 0.463 | locus YER123W, strain YCK3, active compounds read low 0.242 | locus YER133W, strain GLC7, active compounds read low 0.41 | locus YFR019W, strain FAB1, active compounds read low 0.255 | locus YGR040W, strain KSS1, active compounds read low 0.485 | locus YGR052W, strain FMP48, active compounds read low 0.246 | locus YHR030C, strain SLT2, active compounds read low 0.225 | locus YHR079C, strain IRE1, active compounds read low 0.146 | locus YHR082C, strain KSP1, active compounds read low 0.362 | locus YHR205W, strain SCH9, active compounds read low 0.475 | locus YJL095W, strain BCK1, active compounds read low 0.178 | locus YJL157C, strain FAR1, active compounds read low 0.45 | locus YJR066W, strain TOR1 (second series), active compounds read low 0.181 | locus YJR066W, strain TOR1, active compounds read low 0.236 | locus YKL048C, strain ELM1, active compounds read low 0.604 | locus YKL067W, strain YNK1, active compounds read low 0.48 | locus YKL101W, strain HSL1, active compounds read low 0.488 | locus YKL203C, strain TOR2, active compounds read low 0.391 | locus YLR113W, strain HOG1, active compounds read low 0.259 | locus YLR133W, strain CKI1, active compounds read low 0.558 | locus YLR403W, strain SFP1, active compounds read low 0.465 | locus YML070W, strain DAK1, active compounds read low 0.321 | locus YMR205C, strain PFK2 (second series), active compounds read low 0.558 | locus YNL020C, strain ARK1, active compounds read low 0.529 | locus YNL183C, strain NPR1, active compounds read low 0.229 | locus YNL307C, strain MCK1 (second series), active compounds read low 0.452 | locus YOL136C, strain PFK27, active compounds read low 0.358 | locus YOR061W, strain CKA2, active compounds read low 0.528 | locus YOR119C, strain RIO1, active compounds read low 0.332 | locus YOR231W, strain MKK1, active compounds read low 0.281 | locus YPL031C, strain PHO85, active compounds read low 0.444 | locus YPL153C, strain RAD53, active compounds read low 0.369 | locus YPL204W, strain HRR25, active compounds read low 0.418 | locus YPL256C, strain CLN2, active compounds read low 0.267
inactive: locus YAR019C, strain CDC15, active compounds read low 0.985 | locus YBL105C, strain PKC1, active compounds read low 1.01 | locus YBR135W, strain CKS1, active compounds read low 0.983 | locus YBR136W, strain MEC1, active compounds read low 0.976 | locus YBR160W, strain CDC28, active compounds read low 0.996 | locus YDL017W, strain CDC7, active compounds read low 0.997 | locus YDL028C, strain MPS1, active compounds read low 0.974 | locus YDL101C, strain DUN1, active compounds read low 0.914 | locus YDL108W, strain KIN28, active compounds read low 0.974 | locus YDL132W, strain cdc53, active compounds read low 0.977 | locus YDR052C, strain DBF4, active compounds read low 0.995 | locus YDR054C, strain cdc34, active compounds read low 0.967 | locus YDR226W, strain ADK1, active compounds read low 0.986 | locus YFL009W, strain cdc4, active compounds read low 0.986 | locus YFL029C, strain CAK1, active compounds read low 0.977 | locus YFR003C, strain YPI1, active compounds read low 0.99 | locus YFR028C, strain CDC14, active compounds read low 0.967 | locus YGR092W, strain DBF2, active compounds read low 0.575 | locus YIL147C, strain SLN1, active compounds read low 0.985 | locus YJL128C, strain PBS2, active compounds read low 0.982 | locus YJR016C, strain ILV3, active compounds read low 0.996 | locus YKL193C, strain SDS22, active compounds read low 0.978 | locus YMR001C, strain CDC5, active compounds read low 0.982 | locus YMR277W, strain FCP1, active compounds read low 0.977 | locus YNL006W, strain LST8, active compounds read low 1 | locus YNL161W, strain CBK1, active compounds read low 0.992 | locus YNL207W, strain RIO2, active compounds read low 0.968 | locus YNL222W, strain SSU72, active compounds read low 0.985 | locus YOL078W, strain AVO1, active compounds read low 0.948 | locus YOR329C, strain SCD5, active compounds read low 0.993 | locus YPL209C, strain IPL1, active compounds read low 0.993 | locus YPR025C, strain CCL1, active compounds read low 0.993 | locus YPR106W, strain ISR1, active compounds read low 0.989 | locus YPR111W, strain DBF20, active compounds read low 0.995 | strain NNK1, active compounds read low 0.974 | strain TSCII, active compounds read low 0.964

— PubChem BioAssay AID1159580 (chemical genetic matrix, 2015)
